This note sets out measurements from PubChem BioAssay AID743255 (National Center for Advancing Translational Sciences (NCATS), 2014).

In all, about 390,000 compounds went through this assay and about 910 (0.23%) were called active. Not shown: some 5% with an inconclusive outcome. The call rests on the fitted dose curve; in most records, active means well fitted inhibition curve with a large enough effect; inconclusive means small, poorly fitted or top-dose-only effect; inactive means no such curve, though single readings can be large or run the other way. Shown is part of a subset that was picked to be rich in actives.
On the % scale 0 is the no-effect control and ±100 the full control effect; potency means the concentration at half of the fitted maximal effect.

Ubiquitin carboxyl-terminal hydrolase 1 (Homo sapiens), sequence (O94782 whole entry, looked up): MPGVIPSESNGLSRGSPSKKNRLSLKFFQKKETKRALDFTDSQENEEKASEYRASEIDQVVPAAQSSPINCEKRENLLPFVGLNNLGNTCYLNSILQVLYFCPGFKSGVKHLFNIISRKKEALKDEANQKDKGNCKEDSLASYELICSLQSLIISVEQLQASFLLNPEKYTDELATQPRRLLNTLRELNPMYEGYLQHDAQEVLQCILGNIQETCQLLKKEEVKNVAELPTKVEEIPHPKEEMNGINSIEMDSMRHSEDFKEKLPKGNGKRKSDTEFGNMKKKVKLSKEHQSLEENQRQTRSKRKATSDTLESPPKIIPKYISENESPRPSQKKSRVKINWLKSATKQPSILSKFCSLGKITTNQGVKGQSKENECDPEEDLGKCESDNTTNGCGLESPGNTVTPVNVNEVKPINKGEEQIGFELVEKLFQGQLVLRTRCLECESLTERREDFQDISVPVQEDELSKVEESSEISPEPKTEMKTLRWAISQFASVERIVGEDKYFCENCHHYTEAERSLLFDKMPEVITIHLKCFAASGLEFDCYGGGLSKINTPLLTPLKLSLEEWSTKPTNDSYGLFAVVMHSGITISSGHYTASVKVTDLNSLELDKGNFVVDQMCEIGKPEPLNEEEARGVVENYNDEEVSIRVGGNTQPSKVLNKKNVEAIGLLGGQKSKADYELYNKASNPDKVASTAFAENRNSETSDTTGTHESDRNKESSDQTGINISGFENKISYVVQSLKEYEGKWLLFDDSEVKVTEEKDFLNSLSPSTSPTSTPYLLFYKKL

In the test the target is Ubiquitin carboxyl-terminal hydrolase 1 (Homo sapiens) (UniProt O94782). Put plainly: Inhibitors of USP1/UAF1: Primary Screen. Further: nearly all actives have a fitted effect of over 60% in size. The note with it: recombinant USP1/UAF1, Ub-Rhodamine cleavage fluorescence; series mostly up to 57.1 µM; activity change, negative = inhibition: at the top concentration. From the text:
Deubiquitinating enzymes (DUBs) are a class of enzymes that can cleave isopeptide bond formed between the C-terminal carboxylate of ubiquitin and a lysine side-chain amino group on the target protein. Among them, ubiquitin specific proteases (USPs) constitute the largest DUB family. Human USPs are emerging as promising targets for pharmacological intervention because of their connection to a number of human diseases, including prostate, colon and breast cancer (1, 2), pediatric acute lymphoblastic leukemia (3), and familial cylindromatosis (4). The advantage of inhibiting USPs lies in the potential specificity of therapeutic intervention that can lead to better efficacy and reduce nonspecific side effects. In a collaboration between the University of Delaware and the NIH Chemical Genomics Center, a high-throughput screen assay was developed to screen for USP1/UAF1 inhibitors. This miniaturized assay has a fluorescent read-out and is used to screen the NIH Molecular Libraries Small Molecule Repository (MLSMR) in order to identify a small molecule that inhibits USP1. NIH Chemical Genomics Center [NCGC] NIH Molecular Libraries Probe Centers Network [MLPCN] MLPCN Grant: DA030552 Assay Submitter (PI): Zhihao Zhuang, University of Delaware 1. Priolo, C., et al. (2006) The isopeptidase USP2a protects human prostate cancer from apoptosis. Cancer Res 66, 8625-8632 2. Popov, N., et al. (2007) The ubiquitin-specific protease USP28 is required for MYC stability. Nat Cell Biol 9, 765-774 3. De Pitta, C., et al. (2005) A leukemia-enriched cDNA microarray platform identifies new transcripts with relevance to the biology of pediatric acute lymphoblastic leukemia. Haematologica 90, 890-898 4. Kovalenko, A., et al. (2003) The tumour suppressor CYLD negatively regulates NF-kappaB signalling by deubiquitination. Nature 424, 801-805
3 microliters of reagents (buffer in columns 3 and 4 as negative control and 1nM USP1/UAF1 complex in columns 1, 2, and 5-48) are dispensed into Greiner black solid bottom 1536-well assay plates. Compounds are then transferred via Kalypsys pin tool equipped with 1536-pin array (10nl slotted pins, V&P Scientific, San Diego, CA). Following an incubation step of 15 min at room temperature, 1ul of Ub-Rho substrate (150nM final concentration) is added to initiate the reaction. The plates are immediately centrifuged at 1000 rpm for 15 seconds, and subsequently transferred to a ViewLux high-throughput CCD imager (PerkinElmer) wherein kinetic measurements of fluorescence are acquired using 480 nm excitation/540 nm emission filter set (6 reads every 60 seconds, see Table 1). All reagents are diluted in an assay buffer consisting of 50mM HEPES (pH 7.8), 0.5mM EDTA, 0.1 mg/ml BSA, 1mM TCEP, and 0.01% Tween-20.
On to `Cc1ccc(OC(=O)N(C)C[C@@H]2OCc3cnnn3CCCC(=O)N([C@H](C)CO)C[C@@H]2C)cc1`, for which the “activity change, negative = inhibition” value was -16.6% (inactive).
As for `O=C1NC(=O)N(c2ccccc2)C(=O)/C1=C/c1ccc([N+](=O)[O-])s1`, the Potency was 28.2 µM (active).
Regarding `Cc1ccc(-n2c(/C=C/c3cccc(C(F)(F)F)c3)nc3ccccc3c2=O)cc1`, the “activity change, negative = inhibition” value was -2.31% (inactive).
For `COc1cc(Cn2c(N)c(C(=O)NCc3ccco3)c3nc4ccccc4nc32)cc(OC)c1OC`, the Potency is 22.4 µM (active).
Turning to `COc1cccc(N2C(=O)NC(=O)/C(=C\c3cn(C)c4ccccc34)C2=O)c1`, the Potency is 11.2 µM (active).
Regarding `CC(=O)C1(O)CCC2C3CCC4=C(Cl)C(=O)CCC4(C)C3CCC21C` (stereo not given), the “activity change, negative = inhibition” value is -6.63% (inactive).
As to `COc1cc(C2c3cc4c(cc3C(O)C3COC(=O)C23)OCO4)cc(OC)c1OC` (stereo not given), the “activity change, negative = inhibition” value is -15.3% (inactive).
Still for that read-out and setting: to `O=C1C2CCN(CC2)C1(CO)CO` belongs -25.6% (inactive); to `C[N+](C)(C)CCOP(=O)([O-])OC[C@H](O)CO`, 1.6% (inactive).
As for `Cc1ncoc1C(=O)NCC1=C(c2cccc3ccccc23)C[C@@H]2CC[C@H]1N2Cc1ccco1`, the “activity change, negative = inhibition” value was -26.1% (inactive).
Consider `COC(=O)C1=C(c2ccc(OCc3ccccc3)cc2)C[C@@H]2CC[C@H]1N2C(=O)NCc1cccc(F)c1`, for which the “activity change, negative = inhibition” value was -16.5% (inactive).
On the same count and under the same terms, to `Cn1cc(/C=C/c2nc3ccccc3c(=O)n2-c2ccccc2)c2ccccc21` belongs -33.4% (inactive).
Same read-out and setting: to `CN(C)CC1Oc2ccccc2OC1(O)c1ccccc1` (stereo not given) belongs -24% (inactive).
For the compound `COC(=O)C1=C(c2ccccc2)C[C@@H]2CC[C@H]1N2C(=O)NCc1ccco1`, the “activity change, negative = inhibition” value was -13.6% (inactive).
For the compound `Cc1c(C(=O)O)cccc1-n1c(C)cc(/C=C2\C(=O)NC(=O)N(c3ccc4c(c3)OCO4)C2=O)c1C`, the “activity change, negative = inhibition” value is -1.73% (inactive).
